Inhibition data for seven compounds are collected here from ChEMBL document CHEMBL1961873, “Compounds: GSK PKIS; Assays: Nanosyn kinase panel” (2012).

Experiment [1] addresses Tyrosine-protein kinase Fer (Homo sapiens) (UniProt P16591). Particulars: at 1 µM.
Experiment [2] deals with Tyrosine-protein kinase Fes/Fps (Homo sapiens) (UniProt P07332). Conditions: at 0.1 µM.
For experiment [3] the target is unchanged. Particulars: at 1 µM.
Experiment [4] has as its target Fibroblast growth factor receptor 1 (Homo sapiens) (UniProt P11362). Conditions: at 0.1 µM.
Experiment [5] shares this target. Particulars: at 1 µM.
Experiment [6] addresses Fibroblast growth factor receptor 2 (Homo sapiens) (UniProt P21802). Particulars: at 0.1 µM.
Experiment [7] shares this target. Conditions: at 1 µM.
Experiment [8] concerns the target Fibroblast growth factor receptor 3 (Homo sapiens) (UniProt P22607). Conditions: at 0.1 µM.
The target is the same in experiment [9]. Particulars: at 1 µM.
Experiment [10] addresses Fibroblast growth factor receptor 4 (Homo sapiens) (UniProt P22455). Conditions: at 0.1 µM.
The target is the same in experiment [11]. Particulars: at 1 µM.
Experiment [12] deals with Tyrosine-protein kinase Fgr (Homo sapiens) (UniProt P09769). Particulars: at 0.1 µM.
Sequence of Tyrosine-protein kinase Fgr (Homo sapiens) (P09769 2-529 limits assumed): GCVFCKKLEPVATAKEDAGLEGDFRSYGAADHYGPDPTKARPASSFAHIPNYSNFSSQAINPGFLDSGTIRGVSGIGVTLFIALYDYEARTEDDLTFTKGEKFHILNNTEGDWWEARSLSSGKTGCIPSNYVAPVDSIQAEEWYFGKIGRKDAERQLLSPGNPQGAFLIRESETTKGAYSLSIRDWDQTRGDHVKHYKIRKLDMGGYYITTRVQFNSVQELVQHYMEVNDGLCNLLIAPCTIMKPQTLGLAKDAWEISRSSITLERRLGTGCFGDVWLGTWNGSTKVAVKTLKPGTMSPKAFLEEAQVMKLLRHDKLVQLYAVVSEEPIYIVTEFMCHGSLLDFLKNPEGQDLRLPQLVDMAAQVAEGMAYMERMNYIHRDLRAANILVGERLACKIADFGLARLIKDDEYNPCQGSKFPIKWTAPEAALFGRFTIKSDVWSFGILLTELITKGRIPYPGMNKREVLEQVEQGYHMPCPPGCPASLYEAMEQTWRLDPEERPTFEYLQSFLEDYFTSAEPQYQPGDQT
Experiment [13] shares this target. Conditions: at 1 µM.
Experiment [14] addresses Vascular endothelial growth factor receptor 1 (Homo sapiens) (UniProt P17948). Conditions: at 0.1 µM.
For experiment [15] the target is unchanged. Conditions: at 1 µM.
The target of experiment [16] is Receptor-type tyrosine-protein kinase FLT3 (Homo sapiens) (UniProt P36888). Particulars: at 0.1 µM.
The target is the same in experiment [17]. Conditions: at 1 µM.
The subject of experiment [18] is T1, Receptor-type tyrosine-protein kinase FLT3 (Homo sapiens), P36888 [D835Y].
T1 sequence (whole entry): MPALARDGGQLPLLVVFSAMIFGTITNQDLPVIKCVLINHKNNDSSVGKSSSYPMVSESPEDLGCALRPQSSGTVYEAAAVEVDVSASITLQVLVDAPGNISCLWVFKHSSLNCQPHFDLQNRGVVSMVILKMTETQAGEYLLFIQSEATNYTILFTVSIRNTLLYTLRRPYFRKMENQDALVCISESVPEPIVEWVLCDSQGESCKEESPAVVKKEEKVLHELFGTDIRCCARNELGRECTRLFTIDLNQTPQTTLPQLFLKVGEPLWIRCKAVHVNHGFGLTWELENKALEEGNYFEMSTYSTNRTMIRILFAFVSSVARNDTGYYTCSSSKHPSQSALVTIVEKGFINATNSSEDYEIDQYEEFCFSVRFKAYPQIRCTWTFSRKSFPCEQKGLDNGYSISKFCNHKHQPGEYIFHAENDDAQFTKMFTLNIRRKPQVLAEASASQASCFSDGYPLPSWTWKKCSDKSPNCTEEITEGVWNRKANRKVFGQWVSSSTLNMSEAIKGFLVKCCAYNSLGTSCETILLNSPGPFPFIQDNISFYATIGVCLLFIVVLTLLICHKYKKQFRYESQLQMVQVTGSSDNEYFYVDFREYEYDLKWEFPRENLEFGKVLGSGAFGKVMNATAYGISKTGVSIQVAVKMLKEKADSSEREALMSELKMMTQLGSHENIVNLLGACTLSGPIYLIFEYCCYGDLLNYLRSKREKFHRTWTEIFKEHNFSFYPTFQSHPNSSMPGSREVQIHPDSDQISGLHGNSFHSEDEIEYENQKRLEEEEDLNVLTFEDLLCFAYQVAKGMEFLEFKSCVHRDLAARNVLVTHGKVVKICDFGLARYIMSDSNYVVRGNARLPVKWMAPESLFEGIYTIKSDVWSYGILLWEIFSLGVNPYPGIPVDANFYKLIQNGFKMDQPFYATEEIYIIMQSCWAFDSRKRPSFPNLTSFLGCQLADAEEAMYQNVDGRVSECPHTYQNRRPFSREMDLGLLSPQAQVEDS
Conditions: at 0.1 µM.

The target of experiment [19] is Non-receptor tyrosine-protein kinase TYK2 (Homo sapiens) (UniProt P29597). Particulars: at 1 µM.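 Note: values are mean percent inhibition of TYK2 kinase.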
The target in experiment [20] is T2, Tyrosine-protein kinase receptor TYRO3 (Homo sapiens) (UniProt Q06418).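 Note: reported percentages are averaged inhibition values of TYRO3 kinase activity.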
T2 sequence (whole entry): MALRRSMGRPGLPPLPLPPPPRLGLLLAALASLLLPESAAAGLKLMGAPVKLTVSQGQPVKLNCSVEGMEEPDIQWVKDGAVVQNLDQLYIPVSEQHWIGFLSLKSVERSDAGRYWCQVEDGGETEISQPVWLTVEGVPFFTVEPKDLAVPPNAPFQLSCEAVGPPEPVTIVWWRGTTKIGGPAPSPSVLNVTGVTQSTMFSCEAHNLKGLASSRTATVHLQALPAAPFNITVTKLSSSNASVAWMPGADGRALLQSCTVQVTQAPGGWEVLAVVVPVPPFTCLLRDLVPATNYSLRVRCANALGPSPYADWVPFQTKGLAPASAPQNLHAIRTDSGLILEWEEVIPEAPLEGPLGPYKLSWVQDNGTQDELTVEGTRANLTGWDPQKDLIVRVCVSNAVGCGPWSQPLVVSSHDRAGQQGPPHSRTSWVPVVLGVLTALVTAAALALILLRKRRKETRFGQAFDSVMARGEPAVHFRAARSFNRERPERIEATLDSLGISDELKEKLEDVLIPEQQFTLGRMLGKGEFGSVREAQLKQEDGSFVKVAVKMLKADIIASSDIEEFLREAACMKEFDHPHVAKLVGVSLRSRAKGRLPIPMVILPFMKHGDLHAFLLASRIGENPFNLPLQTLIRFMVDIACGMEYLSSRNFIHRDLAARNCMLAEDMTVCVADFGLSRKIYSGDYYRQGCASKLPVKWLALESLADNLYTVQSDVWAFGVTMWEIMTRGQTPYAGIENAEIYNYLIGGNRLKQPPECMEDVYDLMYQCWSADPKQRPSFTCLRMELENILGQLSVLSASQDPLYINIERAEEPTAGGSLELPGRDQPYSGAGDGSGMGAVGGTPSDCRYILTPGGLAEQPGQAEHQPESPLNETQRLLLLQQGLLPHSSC
Conditions: at 0.1 µM.

Sequence of Vascular endothelial growth factor receptor 1 (Homo sapiens) (P17948 whole entry): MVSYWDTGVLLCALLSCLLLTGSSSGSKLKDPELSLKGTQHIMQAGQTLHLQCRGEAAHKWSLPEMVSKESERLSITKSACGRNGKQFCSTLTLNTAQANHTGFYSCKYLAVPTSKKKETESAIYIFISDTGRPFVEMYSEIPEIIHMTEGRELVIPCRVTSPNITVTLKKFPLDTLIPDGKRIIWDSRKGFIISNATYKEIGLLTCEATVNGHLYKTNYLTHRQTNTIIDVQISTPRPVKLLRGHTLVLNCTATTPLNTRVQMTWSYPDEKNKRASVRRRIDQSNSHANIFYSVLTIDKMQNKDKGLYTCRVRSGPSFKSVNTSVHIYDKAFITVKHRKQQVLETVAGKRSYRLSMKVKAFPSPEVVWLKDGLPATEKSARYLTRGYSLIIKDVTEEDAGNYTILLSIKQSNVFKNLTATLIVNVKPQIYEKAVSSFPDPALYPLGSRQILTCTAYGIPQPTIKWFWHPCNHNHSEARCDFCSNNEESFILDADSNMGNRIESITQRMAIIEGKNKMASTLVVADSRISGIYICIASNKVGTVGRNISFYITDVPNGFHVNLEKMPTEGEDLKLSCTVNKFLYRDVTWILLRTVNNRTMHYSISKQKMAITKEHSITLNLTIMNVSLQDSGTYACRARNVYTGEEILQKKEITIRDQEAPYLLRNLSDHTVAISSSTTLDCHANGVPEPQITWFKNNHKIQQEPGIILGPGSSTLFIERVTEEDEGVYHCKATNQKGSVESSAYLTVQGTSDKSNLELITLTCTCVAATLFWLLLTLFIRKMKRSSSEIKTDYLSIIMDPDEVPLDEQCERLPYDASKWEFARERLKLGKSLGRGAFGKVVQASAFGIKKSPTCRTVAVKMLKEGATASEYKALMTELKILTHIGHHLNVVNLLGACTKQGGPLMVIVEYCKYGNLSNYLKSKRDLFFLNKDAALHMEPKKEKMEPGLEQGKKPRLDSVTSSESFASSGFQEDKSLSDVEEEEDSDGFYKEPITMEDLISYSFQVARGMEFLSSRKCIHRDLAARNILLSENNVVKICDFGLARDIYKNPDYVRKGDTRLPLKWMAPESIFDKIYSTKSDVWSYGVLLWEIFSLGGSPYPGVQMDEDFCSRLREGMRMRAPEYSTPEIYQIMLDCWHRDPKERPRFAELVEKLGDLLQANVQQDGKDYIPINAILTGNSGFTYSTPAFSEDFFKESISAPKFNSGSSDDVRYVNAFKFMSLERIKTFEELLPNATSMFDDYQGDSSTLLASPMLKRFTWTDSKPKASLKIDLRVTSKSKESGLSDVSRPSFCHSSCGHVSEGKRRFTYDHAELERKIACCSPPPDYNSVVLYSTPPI
Sequence of Fibroblast growth factor receptor 2 (Homo sapiens) (P21802 22-821 limits assumed): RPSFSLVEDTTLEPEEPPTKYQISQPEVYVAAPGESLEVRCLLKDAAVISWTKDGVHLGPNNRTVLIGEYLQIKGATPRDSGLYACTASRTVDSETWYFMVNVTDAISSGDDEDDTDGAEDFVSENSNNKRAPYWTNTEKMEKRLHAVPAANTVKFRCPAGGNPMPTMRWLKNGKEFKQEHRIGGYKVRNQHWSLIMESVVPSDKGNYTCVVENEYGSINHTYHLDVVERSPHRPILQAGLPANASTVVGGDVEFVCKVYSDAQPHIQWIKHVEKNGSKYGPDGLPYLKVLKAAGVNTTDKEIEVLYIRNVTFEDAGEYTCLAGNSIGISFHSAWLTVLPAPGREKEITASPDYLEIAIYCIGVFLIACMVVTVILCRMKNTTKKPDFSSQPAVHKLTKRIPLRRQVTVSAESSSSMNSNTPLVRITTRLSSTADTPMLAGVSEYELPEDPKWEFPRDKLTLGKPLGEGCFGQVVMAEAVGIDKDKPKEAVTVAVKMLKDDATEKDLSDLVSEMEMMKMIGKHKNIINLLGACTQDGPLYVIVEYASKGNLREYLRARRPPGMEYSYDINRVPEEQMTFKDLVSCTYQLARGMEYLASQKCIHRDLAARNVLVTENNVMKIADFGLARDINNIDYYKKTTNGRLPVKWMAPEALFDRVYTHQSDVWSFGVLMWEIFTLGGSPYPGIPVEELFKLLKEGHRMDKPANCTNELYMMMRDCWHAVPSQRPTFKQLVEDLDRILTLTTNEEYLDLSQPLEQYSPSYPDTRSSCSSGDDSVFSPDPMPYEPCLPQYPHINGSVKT
Sequence of Fibroblast growth factor receptor 1 (Homo sapiens) (P11362 22-822 limits assumed): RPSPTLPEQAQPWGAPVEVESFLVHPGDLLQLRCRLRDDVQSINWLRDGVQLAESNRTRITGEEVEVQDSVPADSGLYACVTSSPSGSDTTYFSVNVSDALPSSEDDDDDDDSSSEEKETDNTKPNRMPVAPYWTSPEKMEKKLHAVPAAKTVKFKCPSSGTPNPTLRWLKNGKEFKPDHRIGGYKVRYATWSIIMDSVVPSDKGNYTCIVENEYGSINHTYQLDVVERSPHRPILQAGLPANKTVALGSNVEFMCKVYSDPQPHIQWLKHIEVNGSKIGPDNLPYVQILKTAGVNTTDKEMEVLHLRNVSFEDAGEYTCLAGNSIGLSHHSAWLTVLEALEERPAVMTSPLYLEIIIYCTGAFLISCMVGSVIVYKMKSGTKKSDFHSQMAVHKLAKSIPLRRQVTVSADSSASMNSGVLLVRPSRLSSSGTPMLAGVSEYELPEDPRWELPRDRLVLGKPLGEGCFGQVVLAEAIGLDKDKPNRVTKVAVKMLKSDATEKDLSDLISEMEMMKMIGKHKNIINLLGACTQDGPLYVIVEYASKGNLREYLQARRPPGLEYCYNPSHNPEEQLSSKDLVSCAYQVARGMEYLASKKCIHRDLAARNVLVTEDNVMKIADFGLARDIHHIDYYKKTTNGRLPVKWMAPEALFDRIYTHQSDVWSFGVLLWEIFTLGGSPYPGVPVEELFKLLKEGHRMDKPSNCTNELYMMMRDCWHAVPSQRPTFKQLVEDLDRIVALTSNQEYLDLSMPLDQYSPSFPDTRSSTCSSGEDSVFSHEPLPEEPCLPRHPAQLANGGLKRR
Sequence of Fibroblast growth factor receptor 4 (Homo sapiens) (P22455 22-802 limits assumed): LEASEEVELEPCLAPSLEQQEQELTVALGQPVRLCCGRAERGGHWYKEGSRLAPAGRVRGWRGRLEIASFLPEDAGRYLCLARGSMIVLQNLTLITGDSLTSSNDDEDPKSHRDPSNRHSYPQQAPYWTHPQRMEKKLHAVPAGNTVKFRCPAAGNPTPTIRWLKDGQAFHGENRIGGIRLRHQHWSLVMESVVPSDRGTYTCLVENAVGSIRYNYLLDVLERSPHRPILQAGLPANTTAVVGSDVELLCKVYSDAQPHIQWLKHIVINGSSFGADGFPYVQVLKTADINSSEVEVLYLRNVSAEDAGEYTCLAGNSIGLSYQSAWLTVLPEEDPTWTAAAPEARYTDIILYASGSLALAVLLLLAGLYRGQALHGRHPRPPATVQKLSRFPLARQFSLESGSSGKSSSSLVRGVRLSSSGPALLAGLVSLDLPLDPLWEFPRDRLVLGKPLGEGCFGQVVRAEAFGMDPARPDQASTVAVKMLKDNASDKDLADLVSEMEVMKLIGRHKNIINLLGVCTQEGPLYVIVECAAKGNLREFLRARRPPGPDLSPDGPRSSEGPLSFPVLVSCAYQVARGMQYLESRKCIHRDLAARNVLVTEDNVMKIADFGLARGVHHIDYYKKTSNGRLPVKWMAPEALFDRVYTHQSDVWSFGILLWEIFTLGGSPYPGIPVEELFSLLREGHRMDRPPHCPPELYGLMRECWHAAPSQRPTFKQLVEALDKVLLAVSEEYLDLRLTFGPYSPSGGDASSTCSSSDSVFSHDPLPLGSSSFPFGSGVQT
Sequence of Fibroblast growth factor receptor 3 (Homo sapiens) (P22607 23-806 limits assumed): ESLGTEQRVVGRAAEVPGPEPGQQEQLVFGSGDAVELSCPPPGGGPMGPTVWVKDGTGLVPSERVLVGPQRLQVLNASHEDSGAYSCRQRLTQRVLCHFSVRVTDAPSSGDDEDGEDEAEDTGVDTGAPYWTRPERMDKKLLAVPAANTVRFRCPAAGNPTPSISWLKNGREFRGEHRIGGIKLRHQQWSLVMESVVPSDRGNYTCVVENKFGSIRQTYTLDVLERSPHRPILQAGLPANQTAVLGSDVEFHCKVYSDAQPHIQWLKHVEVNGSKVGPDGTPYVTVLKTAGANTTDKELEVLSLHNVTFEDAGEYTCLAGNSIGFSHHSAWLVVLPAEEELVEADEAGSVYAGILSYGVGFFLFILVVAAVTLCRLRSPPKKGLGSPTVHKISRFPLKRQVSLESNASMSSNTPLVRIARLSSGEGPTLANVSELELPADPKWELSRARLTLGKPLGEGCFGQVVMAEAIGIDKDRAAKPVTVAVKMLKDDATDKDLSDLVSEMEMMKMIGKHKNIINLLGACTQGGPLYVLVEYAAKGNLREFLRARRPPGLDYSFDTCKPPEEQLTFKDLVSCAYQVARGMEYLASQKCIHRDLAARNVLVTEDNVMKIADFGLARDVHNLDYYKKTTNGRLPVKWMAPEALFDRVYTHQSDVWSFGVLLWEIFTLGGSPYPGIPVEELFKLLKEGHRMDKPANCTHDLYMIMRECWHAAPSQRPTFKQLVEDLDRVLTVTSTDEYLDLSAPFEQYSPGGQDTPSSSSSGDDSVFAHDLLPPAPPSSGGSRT

Consider `CCN1CCC(CC(=O)Nc2n[nH]c3nc(-c4cccs4)c(Br)cc23)CC1`, for which the inhibition in [1] was 2.34%; in experiment [2], -3.39%; in experiment [3], -4.54%; in experiment [4] it was -3.02%; in experiment [5] it was -1.95%; in [6], -4.3%. In addition, the inhibition is -0.25% in experiment [7]; -1.64% in [8]; -1.77% in experiment [9]; 0.71% in experiment [10]; 1.97% in experiment [11]; -0.94% in [12]. The inhibition in experiment [13] was 0.5%; in experiment [14], 0.44%; in [15], 3.83%; in experiment [16], -0.9%; in experiment [17], 9.19%; in experiment [18], 3.26%. The inhibition is 2.37% in [19] and -1.49% in experiment [20].

Take `CCc1cccc(NC(=O)Nc2ccc(Oc3ccc4nc(NC(=O)OC)[nH]c4c3)cc2)c1`: the inhibition was 1.84% in experiment [1]; 0.9% in experiment [2]; 0.62% in experiment [3]; -3.46% in experiment [4]; 3.26% in [5]; 3.25% in experiment [6]. The inhibition is 8.89% in [7]; 3.09% in experiment [8]; 6.95% in experiment [9]; 4.21% in experiment [10]; -0.63% in [11]; 5.68% in [12]. Besides, the inhibition was found to be 5.18% in experiment [13]; 36.4% in experiment [14]; 43.8% in experiment [15]; 37.4% in experiment [16]; 48% in [17]; 1.59% in experiment [18]. For the same compound, the figures for the inhibition in [19] and in experiment [20] were -2.46% and 10.6%, respectively.

With `CCn1c(-c2nonc2N)nc2c(C#CC(C)(C)O)nc(OC[C@@H](N)c3ccccc3)cc21`, the inhibition in experiment [1] is 4.88%; in experiment [2], -0.53%; in experiment [3] it was 5.13%; in experiment [4] it was -3.47%; in [5], 5.43%; in [6], -3.01%. Also, the inhibition in experiment [7] is 0.85%; in experiment [8], -1.33%; in [9], -0.5%; in experiment [10] it was 2.3%; in [11], 0.19%; in [12], 5%. Further, the inhibition in [13] was 10.2%; in experiment [14] it was 5.16%; in experiment [15], 33.9%; in [16], -0.98%; in experiment [17], -0.75%; in [18], -1.79%. Also, the inhibition in experiment [19] was 0.35%; in experiment [20], -0.52%.

With `CC(C)=Cc1cccc2c1/C(=N/Nc1ccc(S(N)(=O)=O)cc1)C(=O)N2`, the inhibition in [1] was 20.1%; in experiment [2], 0.31%; in [3], 2.29%; in [4], -0.4%; in experiment [5] it was 14.7%; in [6] it was 3.88%. Further, the inhibition stood at 36.8% in experiment [7]; 3.36% in experiment [8]; 4.09% in experiment [10]; 1.59% in experiment [11]; 5.76% in [12]; 25.3% in [13]. In addition, the inhibition turned out to be 1.39% in [14]; 13.9% in [15]; 6.79% in experiment [16]; 48.9% in experiment [17]; 15.6% in [18]; 20.7% in experiment [19]. Also, the inhibition in experiment [20] was 2.83%.

Consider `COc1cc(C)c(NC(=O)CN(C)C)cc1Nc1nc(Nc2cccc(F)c2C(N)=O)c2cc[nH]c2n1`, for which the inhibition in experiment [1] amounted to 86.8%; in [2], 76.1%; in experiment [3] it was 89%; in [4], 0.49%; in experiment [5], 1.43%; in [6] it was 0.12%. For the same compound, the inhibition was 4.39% in experiment [7]; 2.37% in [8]; 1.03% in experiment [9]; -1.04% in [10]; 1.48% in [11]; 0.83% in [12]. The inhibition in experiment [13] was 2.7%; in [14], 2.27%; in [15], 0.42%; in [16], 1.69%; in [17] it was 4.08%; in experiment [18], -5.02%. Besides, the inhibition is -1.61% in [19] and 2.82% in [20].

Turning to `CCn1c(-c2nonc2N)nc2cnc(Oc3cccc(NC(=O)c4ccc(OCCN5CCOCC5)cc4)c3)cc21`, the inhibition amounted to 2.2% in experiment [1]; 2.8% in [2]; 2.83% in experiment [3]; 1.76% in experiment [4]; 5.99% in [5]; 4.83% in experiment [6]. Further, the inhibition in experiment [7] is 3.45%; in experiment [8], 3.36%; in [9], 1.9%; in [10], -4.45%; in [11], 2.48%; in experiment [12] it was 4.08%. The inhibition was 5.54% in [13]; 0.64% in experiment [14]; 2.14% in [15]; 0.9% in [16]; 3.19% in experiment [17]; -3.34% in experiment [18]. The inhibition in experiment [19] was -1.28%; in [20] it was 3.27%.

`CCn1c(-c2nonc2N)nc2cncc(C(=O)N3CC[C@H](N)C3)c21`: the inhibition in experiment [1] is 3.76%; in experiment [2] it was 2.6%; in experiment [3], 2.26%; in [4] it was 0.26%; in experiment [5], 1.87%; in experiment [6] it was 2.48%. Also, the inhibition is 4.96% in experiment [7]; 3.72% in experiment [8]; 2.58% in [9]; -6.25% in experiment [10]; 0.42% in experiment [11]; 3.4% in experiment [12]. For the same compound, the inhibition in [13] is 1.29%; in experiment [14] it was -0.71%; in [15], 4.67%; in experiment [16], 1.58%; in [17], 1.11%; in experiment [18] it was -5.73%. For the same compound, the inhibition in experiment [19] was -0.04%; in experiment [20] it was 4.09%.

By inhibition is commonly meant the change of the read-out against control, counted positive when it falls.
